Source: PubChem BioAssay (NCATS)
Records with an inconclusive call do not appear. Calls of active or inactive are those of the source. Unless noted, calls follow the shape of the full dose curve.

Legend:
[1] = qHTS assay for small molecule agonists of retinoid X receptor alpha signaling (AID 588544); details: HEK293T RXRa-UAS-bla, beta-lactamase reporter, 18 h; 530 nm emission;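 as to activation: 0% = DMSO basal wells and 100% = reference agonist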
[2] = target: Retinoic acid receptor RXR-alpha (Homo sapiens) (UniProt P19793); test: as above; details: HEK293T RXRa-UAS-bla, beta-lactamase reporter, 18 h; series mostly up to 76.7 µM
Retinoic acid receptor RXR-alpha (Homo sapiens), sequence (P19793 whole entry, looked up): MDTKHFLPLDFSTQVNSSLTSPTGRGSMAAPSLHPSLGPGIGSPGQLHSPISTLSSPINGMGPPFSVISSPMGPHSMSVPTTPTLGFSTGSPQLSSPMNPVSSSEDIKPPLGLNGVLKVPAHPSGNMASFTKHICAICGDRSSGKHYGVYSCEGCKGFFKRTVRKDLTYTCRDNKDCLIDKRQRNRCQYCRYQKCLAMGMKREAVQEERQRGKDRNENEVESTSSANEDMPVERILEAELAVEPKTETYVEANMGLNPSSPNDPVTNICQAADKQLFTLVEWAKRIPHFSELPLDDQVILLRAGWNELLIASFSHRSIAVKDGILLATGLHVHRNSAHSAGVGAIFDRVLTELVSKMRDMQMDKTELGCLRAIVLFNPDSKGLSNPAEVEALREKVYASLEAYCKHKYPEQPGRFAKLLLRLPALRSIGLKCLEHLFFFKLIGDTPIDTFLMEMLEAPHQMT

[3] = target: Thyroid hormone receptor beta (Homo sapiens) (UniProt P10828); test: qHTS assay for small molecule agonists of thyroid hormone receptor beta signaling (AID 588545); details: TR-UAS-bla GripTite HEK 293, beta-lactamase ratio, agonist mode, 18 h, percent of T3 response, DMSO as zero; series mostly up to 76.7 µM;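 also: 0% = DMSO only and 100% = 10 nM T3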
Thyroid hormone receptor beta (Homo sapiens), sequence (P10828 whole entry, looked up): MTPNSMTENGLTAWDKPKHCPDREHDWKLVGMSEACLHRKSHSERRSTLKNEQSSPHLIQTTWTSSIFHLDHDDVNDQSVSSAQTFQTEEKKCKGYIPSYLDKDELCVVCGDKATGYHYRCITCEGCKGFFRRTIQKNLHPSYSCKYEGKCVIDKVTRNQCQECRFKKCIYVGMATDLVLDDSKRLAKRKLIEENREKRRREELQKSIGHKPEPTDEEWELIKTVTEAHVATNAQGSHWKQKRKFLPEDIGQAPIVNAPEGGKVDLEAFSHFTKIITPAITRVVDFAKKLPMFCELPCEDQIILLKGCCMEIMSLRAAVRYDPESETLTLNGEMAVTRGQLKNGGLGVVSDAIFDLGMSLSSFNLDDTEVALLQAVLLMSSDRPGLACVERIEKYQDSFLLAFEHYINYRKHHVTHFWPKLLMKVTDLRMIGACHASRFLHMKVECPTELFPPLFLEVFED
Procedure, shortened: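 Efficacy and EC50 values derive from Hill fits of qHTS titration data, normalized to 10 nM T3 and DMSO-only wells. HEK 293 reporter cells were stimulated for 18 hrs at 37 C, with beta-lactamase activity measured by CCF4 fluorescence.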

[4] = qHTS assay for small molecule antagonists of retinoid X receptor alpha signaling (AID 588546; active = well fitted inhibition curve with a large enough effect in the signal ratio, with a control signal flat, not every such curve was filed as active; the % refers to the signal ratio;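 also: cells stimulated with 9-cis-retinoic acid as agonist; % is scaled to controls: 0 for no effect and ±100 for the full control effect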); details: HEK293T RXRa-UAS-bla, beta-lactamase ratio, antagonist mode; measured here: W530 green channel, cytotoxicity proxy
Procedure, shortened: (§1)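 Beta-lactamase reporter inhibition, read as CCF4 fluorescence ratio (ex 405, em 460/530 nm) after 2 h at RT. HEK293T UAS-bla cells, 2500/well, were stimulated with 9-cis-RA at 500 or 100 nM final alongside test compound for 18 h at 37 C.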

[5] = target: Retinoic acid receptor RXR-alpha (Homo sapiens) (UniProt P19793); test: as above; details: HEK293T RXRa-UAS-bla, beta-lactamase ratio, antagonist mode
Procedure, shortened: as §1

[6] = target: Thyroid hormone receptor beta (Homo sapiens) (UniProt P10828); test: qHTS assay for small molecule antagonists of thyroid hormone receptor beta signaling (AID 588547; active = well fitted inhibition curve with a large enough effect in the signal ratio, with a control signal flat, not every such curve was filed as active; the % refers to the signal ratio;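 also: cells stimulated with 0.4 nM T3 agonist during compound exposure; % is scaled to controls: 0 for no effect and ±100 for the full control effect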); details: TR-UAS-bla HEK293, beta-lactamase ratio, antagonist mode, 18 h
Procedure, shortened: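 TR-UAS-bla GripTite HEK293 cells in 2% charcoal/dextran FBS medium were preincubated 4 h at 37 C, given compound (0.59 nM to 92 uM) plus 0.4 nM T3 (final) for 18 h, then CCF4 for 2 h at RT; Hill fit gave IC50.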

[7] = target: Voltage-gated inwardly rectifying potassium channel KCNH2 (Homo sapiens) (UniProt Q12809); test: qHTS Assay for Small Molecule Inhibitors of the Human hERG Channel Activity (AID 588834; active = well fitted inhibition curve with a large enough effect;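 also: top concentration of the series differs between compounds; % is scaled to controls: 0 for no effect and ±100 for the full control effect; lower thallium flux fluorescence means stronger hERG block; nearly all actives have a fitted effect of over 50% in size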); details: U2OS BacMam hERG, FluxOR thallium flux fluorescence; series mostly up to 92.2 µM
Voltage-gated inwardly rectifying potassium channel KCNH2 (Homo sapiens), sequence (Q12809 whole entry, looked up): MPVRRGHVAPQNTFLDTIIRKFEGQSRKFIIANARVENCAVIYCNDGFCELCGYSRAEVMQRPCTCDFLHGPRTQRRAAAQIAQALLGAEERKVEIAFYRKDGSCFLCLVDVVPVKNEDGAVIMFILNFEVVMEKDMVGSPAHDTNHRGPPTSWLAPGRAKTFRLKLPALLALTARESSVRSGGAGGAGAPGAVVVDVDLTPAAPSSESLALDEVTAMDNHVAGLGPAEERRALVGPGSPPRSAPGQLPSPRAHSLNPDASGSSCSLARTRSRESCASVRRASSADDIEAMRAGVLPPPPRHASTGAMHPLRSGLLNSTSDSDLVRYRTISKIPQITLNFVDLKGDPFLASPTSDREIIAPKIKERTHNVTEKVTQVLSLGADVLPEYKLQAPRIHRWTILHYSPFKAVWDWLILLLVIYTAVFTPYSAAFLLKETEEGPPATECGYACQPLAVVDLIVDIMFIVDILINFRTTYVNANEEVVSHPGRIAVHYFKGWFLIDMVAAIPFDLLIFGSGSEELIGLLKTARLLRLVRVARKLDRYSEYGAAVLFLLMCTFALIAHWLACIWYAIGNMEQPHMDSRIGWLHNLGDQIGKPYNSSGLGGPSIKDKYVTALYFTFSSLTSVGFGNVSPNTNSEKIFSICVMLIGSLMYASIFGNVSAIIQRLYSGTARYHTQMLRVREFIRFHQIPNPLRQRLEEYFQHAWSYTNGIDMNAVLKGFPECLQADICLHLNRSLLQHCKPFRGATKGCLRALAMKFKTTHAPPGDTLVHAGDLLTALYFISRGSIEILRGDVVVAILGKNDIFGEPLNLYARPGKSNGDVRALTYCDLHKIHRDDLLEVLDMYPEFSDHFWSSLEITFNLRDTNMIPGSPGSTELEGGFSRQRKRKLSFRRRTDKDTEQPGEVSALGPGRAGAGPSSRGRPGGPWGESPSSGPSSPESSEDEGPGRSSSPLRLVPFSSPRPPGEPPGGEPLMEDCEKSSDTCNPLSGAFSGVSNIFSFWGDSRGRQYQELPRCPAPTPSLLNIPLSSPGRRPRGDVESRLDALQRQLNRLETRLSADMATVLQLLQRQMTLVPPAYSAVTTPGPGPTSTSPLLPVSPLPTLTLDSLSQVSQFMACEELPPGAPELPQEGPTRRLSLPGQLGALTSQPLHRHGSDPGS
Procedure, shortened: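 hERG-BacMam U2OS, 2000 cells/well; 0.7X FluxOR loading 1 hr RT dark; cpd ~10 min 37 °C; stim buffer; FDSS fluorescence 2 min @ 1 s; AC50 Hill fit.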

[8] = qHTS assay for small molecule activators of the p53 signaling pathway (AID 651743; active = well fitted activation curve with a large enough effect in the signal ratio, not every such curve was filed as active; the % refers to the signal ratio; also: % of control where 0% means no effect); details: HCT-116 p53RE-bla, beta-lactamase FRET ratio, 16 h; stronger effect = higher value
Procedure, shortened: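 Cell-based beta-lactamase reporter (p53 response elements, HCT-116 background). After a 5-hour preincubation, cells received compound for 16 hours at 37 C; substrate development ran 2 hours at room temperature.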

[9] = qHTS assay for small molecule activators of the nuclear factor-kappa B (NF-kB) signaling pathway (AID 651749; active = well fitted activation curve with a large enough effect in the signal ratio; the % refers to the signal ratio; also: % of control where 0% means no effect); details: NF-kB-bla ME-180 cells, beta-lactamase FRET ratio, 16 h; stronger effect = higher value
Procedure, shortened: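 Screening used 2,000 ME-180 reporter cells per well exposed to pinned compound (23 nL) or DMSO; after 16 hr at 37C, beta-lactamase expression under NF-kB control was assessed through FRET.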

[10] = qHTS assay for small molecule agonists of the antioxidant response element (ARE) signaling pathway (AID 651741; active = well fitted activation curve with a large enough effect in the signal ratio; the % refers to the signal ratio; also: % of control where 0% means no effect); details: HepG2 ARE-bla reporter, beta-lactamase FRET ratio, 16 h; series mostly up to 96 µM
Procedure, shortened: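 Compounds in DMSO are pinned onto HepG2 ARE-bla cells (2,000/well) that were preincubated 5 h; plates stay 16 h at 37 C, then beta-lactamase activity is detected with LiveBLAzer B/G substrate by fluorescence.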

Row | SMILES | max response [1] [%] | outcome [2] | outcome [3] | max response [4] [%] | max response [5] | activity change % (negative = inhibition) [6] | Potency [7] | activation [8] | activation [9] | Potency [10]
1 | C=CCCCCCC | -14 | inactive | inactive | 0.804 | -6.3% (inactive) | -3.79% (inactive) | inactive | -2.89% (inactive) |  | 
2 | O=[N+]([O-])c1cccc(Cl)c1 | -8.32 | inactive | inactive | -3.93 | 7.77% (inactive) | -12.9% (inactive) | inactive | -3.73% (inactive) | 0.464% (inactive) | 
3 | CCCCCCCCCCCCC1CO1 (stereo unspecified) | -5.24 | inactive | inactive | -6.03 | 7.51% (inactive) | -0.964% (inactive) | inactive |  | 0.702% (inactive) | 
4 | O=C(O)c1ccc(CO)o1 | -7.5 | inactive | inactive | -4.49 | -4.1% (inactive) | -7.49% (inactive) | inactive | -2.63% (inactive) | 0.608% (inactive) | 
5 | Nc1cccc(O)c1 | -4.39 | inactive | inactive | 6.84 | 1.85% (inactive) | -7.53% (inactive) | inactive |  | -1.16% (inactive) | 
6 | Nc1cccc(N)c1 | 0.0667 | inactive | inactive | 1.75 | -3.92% (inactive) | -1.36% (inactive) | inactive | -1.04% (inactive) | -0.628% (inactive) | 
7 | CCOc1cccc(N)c1 | -8.66 | inactive | inactive | 5.53 | -4.73% (inactive) | -0.0909% (inactive) | inactive | 0.42% (inactive) | -0.866% (inactive) | 
8 | CC(C)(C)OCC1CO1 (stereo unspecified) | -14.1 | inactive | inactive | -6.46 | -4.17% (inactive) | 13.4% (inactive) | inactive | 0.176% (inactive) | 0.44% (inactive) | 
9 | NC(=O)NC(N)=O | 6.09 | inactive | inactive | -1.82 | 66.5% (inactive) | 9.23% (inactive) | inactive | -4.91% (inactive) |  | 
10 | Cc1cccc(C)c1O | -16.7 | inactive | inactive | 3.79 | -1.13% (inactive) | -9.8% (inactive) | inactive | -0.5% (inactive) | -0.357% (inactive) | 
11 | O=C(O)c1ccc(Cl)c(Cl)c1 | 12.9 | inactive | inactive | 11.8 | 14.6% (inactive) | 2.03% (inactive) | inactive | 3.05% (inactive) | 0.147% (inactive) | 
12 | CCCC(Cl)CCCC(Cl)CCC(Cl)CCC(Cl)CCC(Cl)CCCC(Cl)CCC (stereo unspecified) | -10.5 | inactive | inactive | -0.455 | -10.6% (inactive) | -14.9% (inactive) | inactive | 0.55% (inactive) | 0.0275% (inactive) | 
13 | Cc1ccc([N+](=O)[O-])c(N)c1 | 3 | inactive | inactive | -20.5 | -4.21% (inactive) | -0.142% (inactive) | inactive |  | -0.448% (inactive) | 
14 | CCCCCCCCC/C=C/CC1CC(=O)OC1=O (stereo unspecified) | -0.831 | inactive | inactive | 1.93 | 19.9% (inactive) | 2.72% (inactive) | inactive |  | -0.282% (inactive) | 
15 | Cc1cccc(C(=O)O)c1 | -7.73 | inactive | inactive | -2.27 | 12.5% (inactive) |  | inactive | -0.475% (inactive) | 0.0626% (inactive) | 
16 | CC(C)N=C=NC(C)C | -13.3 | inactive | inactive | 10.7 | 7.57% (inactive) | 1.37% (inactive) |  | 1.3% (inactive) | -0.231% (inactive) | inactive
17 | CC(=O)c1cccc([N+](=O)[O-])c1 | -6.78 | inactive | inactive | 3.27 | 7.36% (inactive) |  | inactive |  |  | inactive
18 | Cc1cc(C)cc([N+](=O)[O-])c1 | 8.04 | inactive | inactive | 5.59 | 4.7% (inactive) |  | inactive | -0.0084% (inactive) | 0.968% (inactive) | 
19 | COCCOC(=O)c1ccccc1C(=O)OCCOC | -5.12 | inactive | inactive | -3.43 | 23.2% (inactive) |  | inactive |  | 0.152% (inactive) | inactive
20 | C(=C/c1ccccc1)/c1ccccc1 | -10 | inactive | inactive | -6.97 | -3.93% (inactive) | -6.07% (inactive) |  | -2.17% (inactive) | -0.123% (inactive) | 
21 | O=[N+]([O-])c1ccc(NCCO)c(OCCO)c1 | 4.58 | inactive | inactive | -6.21 | -6.4% (inactive) |  | inactive | -3% (inactive) |  | 
22 | CC(N)CN (stereo unspecified) | -2.32 | inactive | inactive | -2.44 | 12.6% (inactive) | -4.82% (inactive) | inactive |  | 0.0382% (inactive) | 
23 | CC(=C/C=C/C(C)=C/C=C/C=C(C)/C=C/C=C(C)/C=C/C(=O)O)/C=C/C(=O)O | -15.4 | inactive | inactive | -2.63 | -3.15% (inactive) |  | inactive | -0.825% (inactive) | -0.299% (inactive) | 
24 | CCC(=O)/C=C/C1C(C)=CCCC1(C)C (stereo unspecified) | -9.1 | inactive | inactive | -4 | 2.33% (inactive) | -4.67% (inactive) |  | -2.61% (inactive) |  | 
25 | CCC1CO1 (stereo unspecified) | -15.4 | inactive | inactive | -10.7 | -1.32% (inactive) | -15.4% (inactive) | inactive |  | -0.443% (inactive) | 
